# Compound activity as filed in PubChem BioAssay.
# DT40 TDP1 no CPT = qHTS for Inhibitors of human tyrosyl-DNA phosphodiesterase 1 (TDP1): qHTS in cells in absence of CPT; DT40 Tdp1-/- hTDP1 cells, no CPT, ATP luminescence, 48 h; Potency, µM (series often up to 46.2 µM), for the others: at the highest dose activity change, negative = growth inhibition, hits mostly inhibitors; 15% of 420,000 active; AID 686978, 2013; note: potency is the fitted concentration of half-maximal effect; nearly all actives have a fitted effect of over 55% in size
#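 Stably hTDP1-transfected Tdp1-null chicken DT40 cells were treated with library compounds minus camptothecin and grown for at least 48 hr at 37 °C, after which cellular ATP was quantified by luminescence.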
# RORgamma inh = ROR gamma (mouse) transcription inhibition; P51450; Drosophila S2 Gal4-RORgamma UAS-luciferase reporter, 20 h; AID 2551; 5.4% of 310,000 active; Potency, µM (doses to about 53.6 µM), inactives show at the top dose activity change, negative = inhibition, hits mostly inhibitors; note: potency is the fitted concentration of half-maximal effect; nearly all actives have a fitted effect of over 60% in size
# Target sequence (P51450 whole entry, looked up, the tested form may be a part): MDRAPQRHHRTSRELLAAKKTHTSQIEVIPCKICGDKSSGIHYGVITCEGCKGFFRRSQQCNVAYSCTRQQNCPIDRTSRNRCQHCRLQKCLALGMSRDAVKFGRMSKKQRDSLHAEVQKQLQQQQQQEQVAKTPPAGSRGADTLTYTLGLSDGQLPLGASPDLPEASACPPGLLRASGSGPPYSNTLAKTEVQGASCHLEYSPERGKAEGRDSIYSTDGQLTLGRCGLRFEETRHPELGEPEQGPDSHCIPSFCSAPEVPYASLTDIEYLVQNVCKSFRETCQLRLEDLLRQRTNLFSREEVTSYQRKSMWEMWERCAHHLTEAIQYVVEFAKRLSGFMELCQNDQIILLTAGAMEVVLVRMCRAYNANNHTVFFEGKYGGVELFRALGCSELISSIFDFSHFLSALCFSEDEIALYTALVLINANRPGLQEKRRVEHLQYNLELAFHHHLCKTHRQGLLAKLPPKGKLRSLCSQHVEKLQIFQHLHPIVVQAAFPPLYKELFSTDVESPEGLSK
#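 Drosophila S2 cells stably expressing Gal4-DBD/mouse RORγ fusion under metallothionein promoter plus UAS-luciferase; compound 1 h, then 700 uM CuSO4 induction for 20 h at ambient temperature; inhibition read as reduced luminescence.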
# TDP1 cell CPT = growth inhibition of DT40 Tdp1-/-;hTDP1 cells with camptothecin (screen for TDP1 inhibitors) | chicken DT40 Tdp1-/-;hTDP1 cells + 20 nM CPT, ATP luminescence, 48 h | Potency, µM (highest dose often 46.2 µM), for inactives: at the top dose activity change, negative = growth inhibition, most hits filed as inhibitors | 12% of 420,000 active; note: potency is the fitted concentration of half-maximal effect; nearly all actives have a fitted effect of over 55% in size
#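 Chicken DT40 Tdp1-/- cells complemented with human TDP1, 400 cells/well, exposed to compounds plus 20 nM camptothecin for at least 48 h at 37 C; viability read as ATP content by CellTiter-Glo luminescence.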
# Gal4-VP16 FLuc = inhibits Gal4-VP16 luciferase reporter, ROR gamma counter-screen. Drosophila S2 Gal4-VP16 UAS-luciferase, luminescence, 20 h. Potency, µM (series often up to 53.6 µM), for the others: at the top dose activity, negative = inhibition, most hits filed as inhibitors. 3.5% of 310,000 active. AID 2546;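 note: Gal4-VP16 expression switched on by copper sulfate through the metallothionein promoter; potency is the fitted concentration of half-maximal effect; nearly all actives have a fitted effect of over 50% in size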
# IL1B secr inh = blocks inflammasome-driven IL-1 beta release | THP-1 LPS/ATP IL-1B secretion, AlphaLISA, 16 h; active compounds read low | 4.7% of 360,000 active | AID 743279 | activity change, % at 57.5 µM; in the data active = activity change below about -50%; inconclusive = mostly about -30% to -49%
#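 THP-1 cells pretreated 1 hr with compounds (up to 57.5 uM final), then stimulated with LPS (250 ng/mL final) plus ATP (1.25 mM final); secreted IL-1B measured by AlphaLISA after 16 hr, decreased signal indicating inhibition.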
# ELG1 DNA repair = ELG1-dependent DNA repair inhibition; HEK293T ELG1-luciferase reporter, luminescence, 16 h; DNA damage induced by 5-fluorouridine; Potency, µM (titrated, usually from 46.1 µM), without a hit: top-dose activity change, negative = inhibition, actives largely listed as inhibitors; 2.3% of 330,000 active; AID 504467; note: potency is the fitted concentration of half-maximal effect; nearly all actives have a fitted effect of over 55% in size
#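 Luminescence from the luciferase reporter, measured 30 min after ONE-Glo reagent at room temperature, was the read-out. Beforehand, 2,000 cells per well were exposed for 16 hr at 37 °C to 5-fluorouridine together with compound or vehicle.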
# An asterisk follows results filed as active; u = inconclusive; x = no result given; [ ] = remark or other dose. This is a sample that favours compounds with a hit; in the whole collection about 21% have one here. Unless noted, calls come from the whole dose curve; as a rule, active = well fitted curve in the direction sought with a large enough effect; inconclusive = small, poorly fitted or top-dose-only effect, or another doubt; inactive = no such curve, though single readings can be large; an effect the other way counts as inactive or inconclusive. % is set by controls: 0 for no effect and ±100 for the full control effect.
SMILES,DT40 TDP1 no CPT,RORgamma inh,TDP1 cell CPT,Gal4-VP16 FLuc,IL1B secr inh,ELG1 DNA repair
NC(=O)Cc1nc(-c2ccccc2)cs1,5%,13%,1%,6%,-2,18%
O=C(NCC1CCCO1)c1ccccc1NS(=O)(=O)c1ccc(Br)s1 (centres undefined),-29%,x,14%,x,23,x
CCOC(=O)C1=C(COC(=O)C2CC(=O)N(CCc3ccccc3)C2)NC(=O)NC1C (centres undefined),3%,x,25%,x,6,-1%
Cc1ccn2c(NC3CCCCC3)c(-c3ccc(SC4CCCCC4)cc3)nc2c1,23µM*,x,u,x,42,x
CCc1oc(C(=O)OC)cc1CSC(=N)N,u,35%,u,-15%,-87*,10%
COc1ccc(C2NC(=S)N(c3ccccc3)C(C)=C2C(=O)Nc2ccccc2)cc1 (centres undefined),-15%,0%,-14%,u,-5,0%
Cc1ccccc1OCc1ccc(C(=O)N2CCOCC2)o1,-16%,-9%,13%,27%,-4,8%
Clc1ccc(-c2noc3ncnc(NC4CCCCC4)c23)cc1,-19%,x,3%,x,x,x
COc1ccc(-n2nc(C(=O)NCC(=O)NCC3COc4ccccc4O3)c3ccccc3c2=O)cc1OC (centres undefined),u,23%,u,-5%,5,9.2µM*
CCOC(=O)C(=O)Cc1cccnn1,-1%,x,4%,x,8,x
CCOc1ccc2[nH]c(=O)c(CN(Cc3ccc(C)cc3)C(=O)N3CCCC3)cc2c1,21µM*,-8%,u,-2%,1,19%
COc1ccc(N2CCN(CNC(=O)c3ccccc3)CC2)cc1,17%,22%,-11%,-1%,-12,-3%
Cc1ccc2cc(C#N)c(SCC(=O)N3CCCc4ccccc43)nc2c1,-4%,-1%,13%,-19%,0,1%
CCCCCCCN1C2=NCCCN2c2ccccc21,2.3µM*,-7%,2.6µM*,u,-72*,u
COc1ccccc1-c1nnc(NC(=O)c2ccc(S(=O)(=O)N3CCCC3)cc2)o1,9.2µM*,0.71µM*,23µM*,0.89µM*,0,-4%
CC(C)NC(=O)C1(C)CCN1CCC(=O)c1ccccc1 (centres undefined),13µM*,x,13µM*,x,8,x
CC(C)C[C@@H](C(=O)NC1CCN(Cc2ccccc2)CC1)N1C(=O)N2CCc3c([nH]c4ccccc34)[C@@]2(C)C1=O,21µM*,-41%,12µM*,-19%,-25,u
COc1ccc(/C=N/NC(=O)c2nc(Cl)c(Cl)c(N)c2Cl)cc1COc1ccccc1F,u,9%,23µM*,-15%,41,u
Oc1ccc(-c2cnccn2)cc1CN1CCN(C2CCCCC2)CC1,-21%,x,-75%[9.04 µM],x,x,x
COC(=O)C1(C(=O)OC)c2cc3c(cc2CN(S(=O)(=O)c2ccc(C)cc2)C1CC(C)=O)OCO3 (centres undefined),2%,x,-9%,x,-29,x
CC(=O)N(c1ccccc1)c1ccccc1[N+](=O)[O-],26µM*,x,u,x,25,x
CCN(C[C@H]1N[C@@](C)(C(=O)OC)[C@H]2C(=O)N(C)C(=O)[C@@H]12)S(=O)(=O)c1ccc(OC)cc1,-16%,x,-4%,x,9,0%
COc1ccc(OC)c(CNS(=O)(=O)c2cn(C)cn2)c1,-13%,2%,7%,-3%,-24,20%
Cc1ccc(Cn2ccc(NC(=O)c3cc(CC(C)C)on3)n2)cc1,21µM*,u,u,-10%,11,-6%
CCn1c(SCc2cccc(F)c2)nnc1-c1cccnc1,-9%,12%,-2%,6%,8,3%
SMILES,DT40 TDP1 no CPT,RORgamma inh,TDP1 cell CPT,Gal4-VP16 FLuc,IL1B secr inh,ELG1 DNA repair
O=[N+]([O-])c1cccc(CSc2ncnc3ccccc23)c1,u,14%,-16%,-24%,-61*,u
COC(=O)C1=C(C)N(c2ccc(OC)cc2)C(C)=C(C(=O)OC)C1c1ccc(OC)cc1,16µM*,2%,8.2µM*,0%,-2,2%
COc1ccc(C)cc1NC(=O)C1CCN(S(=O)(=O)c2ccc3[nH]c4c(c3c2)CCCCC4)CC1,u,x,-25%,x,x,x
O=c1[nH]c(C2CCN(S(=O)(=O)c3ccccc3)CC2)nc2c1nnn2Cc1ccccc1,u,24%,21µM*,-10%,-7,1%
CC1(C)CC(=O)C2=C(C1)NC1=C(C(=O)c3ccccc31)C2c1cccnc1 (centres undefined),u,12%,u,3%,9,1%
COC(=O)c1ccc(C(=O)OC)c(NC(=O)c2cnn3c(C(F)F)cc(-c4ccccc4)nc23)c1,u,x,-9%,x,x,x
CCCCCC(=O)N1C[C@H](n2cc(-c3ccc(F)cc3)nn2)[C@@H](O)C[C@@H]1c1ccc(Cl)cc1,26µM*,x,u,x,u,x
COc1ccc(/C=C(\C#N)c2cc(OC)c(OC)cc2[N+](=O)[O-])cc1,-23%,-2%,-23%,3%,23,-11%
O=C(C1CCN(S(=O)(=O)c2cccc3nsnc23)CC1)N1CCn2c1nc1ccccc12,16µM*,-7%,u,-6%,17,6.5µM*
Cc1ccc2nc(CSc3nnc(NC(=O)COc4ccccc4)s3)cc(=O)n2c1,1%,x,-8%,x,x,x
COc1c(O)cc2c(-c3ccccc3)cc(=O)oc2c1OC,-13%,u,-3%,3%,x,x
COc1ccccc1N1CCN(C(=O)c2ccc(COc3cccc4c3OC(C)(C)C4)cc2)CC1,16µM*,x,u,x,u,u
Cc1c(Cl)cccc1Nc1nc2ccc(C(=O)c3ccccc3)cc2n2cnnc12,23µM*,x,u,x,x,x
Cc1cccc(NC(=O)C2CCN(S(=O)(=O)c3cccc4nsnc34)CC2)c1C,-19%,x,-25%,x,x,x
CC1(C(=O)NS(C)(=O)=O)CCN1C(=O)C/C=C/c1ccccc1 (centres undefined),-15%,x,-20%,x,-3,x
Cn1nnnc1SCC(=O)Nc1ccccc1C(N)=O,-2%,-2%,-19%,2%,23,2%
CCOC(=O)C1C2C=CC3(CN(Cc4cccs4)C(=O)C13)O2 (centres undefined),21µM*,0%,u,2%,-1,20%
Cc1ccc(C(=O)NC(=S)N(C)Cc2ccccc2)cc1,u,x,u,x,-30,x
CCc1ccc(NC(=O)CSCc2nc(N)nc(Nc3ccccc3CC)n2)cc1,u,-20%,15µM*,-1%,u,-11%
